Inconclusive results are not listed. Active and inactive are the calls of the source. Calls come from the whole dose curve; as a rule, active = well fitted inhibition curve with a large enough effect; inconclusive = small, poorly fitted or top-dose-only effect; inactive = flat fitted curve, though single readings scatter.
assay: Confirmatory Assay for General miRNAs Modulators and/or Inhibitors/Activators of miR-21: second round cherrypicks; details: HeLa miR-21 FLuc reporter, luciferase luminescence, 48 h; series mostly up to 38.3 µM
Excerpt: MLPCN Grant: 1 R21 NS059478-01 Assay Provider: Qihong Huang, The Wistar Institute NCGC Assay Overview: MicroRNAs (miRNAs) are endogenously encoded small (~20-25 nucleotides), nonprotein-coding RNAs that are involved in post-transcriptional repression of target messenger RNAs (mRNAs) (Le and Hannon, 2004). Estimated to be involved in the regulation of 30% of all protein-coding mRNAs (Filipowicz et al., 2008), miRNAs play a significant role in many biological processes including cellular differentiation and tissue development (Ghildiyal and Zamore, 2009).
NCGC Assay Protocol Summary: Reagents: HeLa cells stably expressing firefly luciferase (FLuc) under the control of a CMV promoter (upstream) and a miR-21 binding sequence directly downstream of the gene. These cells endogenously express miR-21. Control compounds used were compound C3 (provided by collaborator), N6-phenyladenosine (MP Biomedicals, 0215379625), and DMSO. Assay Summary: 6uL of HeLa miR-21-FLuc cells in assay buffer (DMEM, Invitrogen #21063-029; 10% FBS, HyClone #SH30071.03) were dispensed at 2000cells/well (3.3 x 10^5 cells/mL) into Greiner solid-white TC-treated 1536-well plates using a Multidrop Combi (Thermo Fisher Scientific). Plates were incubated for one hour at 37 degree Celsius, 95% humidity, 5% CO2. These assay plates were then treated with 23nL of compound or DMSO using a Kalypsys pin tool, which allows for delivery of a 24-point titration of each compound to the assay plate, with a final compound concentration ranging from approximately 40uM to 5pM. Assay plates were then incubated for 48 hours. After incubation, plates were allowed to come to RT for one hour prior to delivery of 3uL of 3X luciferase detection reagent. After a 15 minute incubation to allow for cell lysis, luciferase activity was measured using a ViewLux CCD imager (PerkinElmer), with an average exposure time of 2-12 seconds. Keywords: NIH Roadmap, MLPCN, MLSMR, qHTS, miR-21, microRNA, firefly luciferase, FLuc.

Potency, inactive:
CN(c1ccccc1)S(=O)(=O)c1nnc(NC(=O)c2ccco2)s1
CCC(CC)C(=O)Nc1nnc(S(=O)(=O)N2CCCCCC2)s1
CC(=O)O[C@H]1C[C@@]2(C)[C@@H](C[C@@H](O)[C@H]3[C@@]4(C)CC[C@@H](O)[C@@H](C)C4CC[C@@]32C)/C1=C(\CCC=C(C)C)C(=O)O (stereo partly drawn)
CCC(C)NC(=O)CCCn1c(=O)c2cccn2c2ccccc21 (stereo not drawn)
O=C(NC1CCCCCC1)C1CCN(C(=O)N2CCOc3ccc(Cl)cc32)CC1
C/C(=N/NC(=O)c1ccccc1)c1ccc(NC(=O)C(F)(F)F)cc1
COc1ccccc1N1CCN(C(=O)c2nc(-c3ccc(C)cc3)n3c2CCCCC3)CC1

Potency, active:
Cc1ccccc1NC(=O)c1cc2c([nH]c1=O)CC(C)(C)CC2=O 0.711 µM
CC(=O)N1CCc2cc(CNC(=O)Cc3ccc(F)cc3)ccc21 11.3 µM
CCCCN1CCc2c([nH]c3ccccc23)C1=O 12.6 µM
CCOC(=O)C1CCN(C(=O)c2ccc(-n3ccc4ccccc43)s2)CC1 11.3 µM
COCCNC(=O)c1ccc2c(c1)ncn2-c1ccc(F)c(F)c1 22.5 µM
CCOC(=O)c1cccc(NC(=O)c2cc(CN3CCCC3)on2)c1 1 µM
CCc1cc(C(=O)Nc2ccccc2)cs1 3.18 µM
O=C(Nc1sc2c(c1C(=O)NCc1ccco1)CCCC2)c1cc(=O)c2ccccc2o1 5.65 µM
Cc1ccc(C(=O)Nc2ccc3c(c2)ncn3C)cc1 7.11 µM
COc1ccc(N2C(=O)c3ccccc3NC2c2ccc(OC)c(Cn3nnc4ccccc43)c2)cc1 (stereo not drawn) 12.6 µM
Cc1cc(C)c2c(N)c(C(=O)Nc3ccccc3C(F)(F)F)sc2n1 20 µM
Cc1cccc(NC(=O)Nc2ccc(Br)cc2)n1 2.52 µM
CCC(C)C(=O)N1CCCC(c2nc(-c3cccs3)no2)C1 (stereo not drawn) 12.6 µM
Cc1ccc(-c2cc(C(=O)NCC3CCCO3)no2)cc1 (stereo not drawn) 4.49 µM
CC(C)c1cc(C(=O)Nc2cccnc2)no1 3.18 µM
CC(=O)c1ccc(Oc2ncnc3c2oc2ccccc23)cc1 4 µM
CCC(=O)Nc1sc(C(=O)Nc2ccccc2)c(C)c1C(=O)OC 2.25 µM
CCCOc1ccc(OC(=O)c2ccc(-c3ccc(CCC)cn3)cc2)cc1 1.26 µM
COc1ccc(Nc2nc(C)c3ccccc3n2)cc1 6.34 µM
COC(=O)c1ccccc1NC(=O)Nc1cc(C(C)(C)C)on1 5.65 µM
Cc1ccc(NC(=O)c2ccc(-c3ccccc3)s2)cc1 5.65 µM

— PubChem BioAssay AID493174 (National Center for Advancing Translational Sciences (NCATS), 2011)
